# Screens (PubChem BioAssay)
# Hits are enriched below; roughly 9.6% of the tested compounds scored in any of these assays.
# Cav32 inh = human Cav3.2 channel inhibition, primary screen. O95180. Cav3.2-expressing cells, Fluo-4 calcium fluorescence FDSS; active compounds read low. B-score at 10 µM. 4% of 100,000 active. AID 449739;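 active = single-dose well whose peak fluorescence ratio is a statistical outlier from its plate by either plate-standardised score or position-corrected B-score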
# Target sequence (O95180 whole entry, looked up): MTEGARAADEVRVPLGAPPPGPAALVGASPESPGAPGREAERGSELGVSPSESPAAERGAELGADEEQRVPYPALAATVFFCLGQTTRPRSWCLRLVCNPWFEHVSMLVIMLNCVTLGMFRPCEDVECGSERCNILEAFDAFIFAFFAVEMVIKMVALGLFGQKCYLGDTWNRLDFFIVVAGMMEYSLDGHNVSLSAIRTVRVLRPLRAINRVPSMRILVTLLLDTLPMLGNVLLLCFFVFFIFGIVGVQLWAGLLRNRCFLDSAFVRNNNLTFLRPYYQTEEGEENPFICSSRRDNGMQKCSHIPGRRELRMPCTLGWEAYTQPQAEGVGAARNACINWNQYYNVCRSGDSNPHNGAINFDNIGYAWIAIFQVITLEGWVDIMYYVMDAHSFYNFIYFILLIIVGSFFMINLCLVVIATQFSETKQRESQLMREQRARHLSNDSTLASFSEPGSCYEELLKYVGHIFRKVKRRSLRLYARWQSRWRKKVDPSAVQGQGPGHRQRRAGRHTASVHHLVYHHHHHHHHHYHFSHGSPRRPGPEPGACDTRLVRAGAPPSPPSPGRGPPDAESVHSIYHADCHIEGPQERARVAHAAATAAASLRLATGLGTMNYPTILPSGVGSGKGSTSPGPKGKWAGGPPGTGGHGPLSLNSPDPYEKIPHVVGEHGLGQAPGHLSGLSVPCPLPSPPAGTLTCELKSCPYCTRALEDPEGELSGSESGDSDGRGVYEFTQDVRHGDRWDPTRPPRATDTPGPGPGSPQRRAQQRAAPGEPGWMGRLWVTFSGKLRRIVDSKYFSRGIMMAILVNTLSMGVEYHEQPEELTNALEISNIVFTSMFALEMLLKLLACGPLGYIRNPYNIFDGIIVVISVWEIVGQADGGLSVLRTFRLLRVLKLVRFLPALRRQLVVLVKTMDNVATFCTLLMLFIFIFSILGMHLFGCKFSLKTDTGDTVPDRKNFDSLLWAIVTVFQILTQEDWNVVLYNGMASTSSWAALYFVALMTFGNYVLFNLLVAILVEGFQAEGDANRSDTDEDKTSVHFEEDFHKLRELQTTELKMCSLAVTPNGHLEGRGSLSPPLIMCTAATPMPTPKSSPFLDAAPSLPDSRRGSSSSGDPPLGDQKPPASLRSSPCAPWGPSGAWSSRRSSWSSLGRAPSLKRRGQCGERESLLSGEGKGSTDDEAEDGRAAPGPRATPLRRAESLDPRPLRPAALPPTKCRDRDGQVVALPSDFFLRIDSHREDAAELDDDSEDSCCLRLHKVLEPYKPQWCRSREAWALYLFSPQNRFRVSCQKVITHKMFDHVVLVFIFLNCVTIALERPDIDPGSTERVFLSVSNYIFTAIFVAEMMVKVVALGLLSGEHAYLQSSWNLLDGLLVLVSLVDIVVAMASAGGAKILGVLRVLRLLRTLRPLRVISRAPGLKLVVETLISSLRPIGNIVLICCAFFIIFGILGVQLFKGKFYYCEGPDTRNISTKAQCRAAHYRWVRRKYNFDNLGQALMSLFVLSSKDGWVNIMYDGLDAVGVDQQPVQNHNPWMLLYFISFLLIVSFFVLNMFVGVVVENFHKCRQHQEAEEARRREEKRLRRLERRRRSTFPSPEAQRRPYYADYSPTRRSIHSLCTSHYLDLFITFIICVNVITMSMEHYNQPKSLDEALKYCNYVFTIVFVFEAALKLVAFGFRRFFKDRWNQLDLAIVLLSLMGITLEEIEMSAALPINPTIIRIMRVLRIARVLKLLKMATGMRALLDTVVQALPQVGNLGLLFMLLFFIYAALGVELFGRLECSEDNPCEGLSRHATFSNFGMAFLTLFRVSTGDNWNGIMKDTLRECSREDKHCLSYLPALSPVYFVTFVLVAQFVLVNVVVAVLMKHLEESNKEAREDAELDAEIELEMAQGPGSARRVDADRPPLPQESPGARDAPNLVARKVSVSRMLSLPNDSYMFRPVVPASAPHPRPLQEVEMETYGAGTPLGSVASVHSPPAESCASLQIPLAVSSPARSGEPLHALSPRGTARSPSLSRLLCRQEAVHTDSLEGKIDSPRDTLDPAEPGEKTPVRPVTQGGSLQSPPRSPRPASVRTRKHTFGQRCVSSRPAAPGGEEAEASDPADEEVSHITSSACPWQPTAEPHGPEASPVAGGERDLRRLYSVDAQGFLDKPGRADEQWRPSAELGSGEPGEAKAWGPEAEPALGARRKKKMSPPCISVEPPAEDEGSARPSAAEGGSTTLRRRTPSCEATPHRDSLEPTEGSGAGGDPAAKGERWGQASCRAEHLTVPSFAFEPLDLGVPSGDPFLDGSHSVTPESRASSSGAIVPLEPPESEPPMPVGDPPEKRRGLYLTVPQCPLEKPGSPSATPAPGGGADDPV
# PostGolgi ctrl = yeast control strain growth, post-Golgi counter-screen. efflux-deficient yeast background strain, growth absorbance A615, 16 h. inhibition, % at 10 µM. 5% of 98,000 active. AID 738
# PostGolgi yeast = growth inhibition of a yeast mutant, post-Golgi transport screen. post-Golgi transport phenotypic cell assay. inhibition, % at 10 µM. 0.9% of 98,000 active;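 also: yeast cells grown in 1536-well plates; yeast grown about 18 h at 30C before absorbance read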
# PLAP activator = activates human placental alkaline phosphatase; activation fold at 20 µM; purified PLAP enzyme, luminescent substrate read-out; active compounds read high; P05187; 1.2% of 96,000 active; in the data active = activation fold above about 2
# hDAT+cocaine = human DAT dopamine uptake with cocaine, either direction; LLC-PK1 hDAT cells, [14C]-dopamine uptake with cocaine IC80; actives deviate in either direction; B-score at 10 µM; 1.3% of 110,000 active;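 active = Z score or B-score, a plate-position-corrected score, falls beyond the plate's 99.7% confidence bounds, in either direction; inactive = both scores lie inside the 99.7% bounds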;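 also: scored against the spread of the other compound wells on the same plate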
# An asterisk follows results filed as active; nt = no result given. Rule as the data show it, unless noted: active = inhibition above about 30%; inactive = the rest.
SMILES,Cav32 inh,PostGolgi ctrl,PostGolgi yeast,PLAP activator,hDAT+cocaine
O=C(CN1C(=O)C2C3C=CC(C3)C2C1=O)Nc1nc(SCc2ccc(Cl)cc2)n[nH]1 (stereo not given),-8.29*,8.2,4.2,2.3*,0.363
O=C(CCc1nc(-c2ccccc2)c(-c2ccccc2)o1)OCc1ccc(Cl)cc1,-4.31*,0.1,1.3,0.8,0.365
CCc1nc2c(c(=O)[nH]1)C1(CCCC1)Cc1ccccc1-2,-1.82,9.2,8.2,1,0.675
Cc1cccc(NC(=O)Cn2cccc2)c1,-0.0642,-2.6,-1.1,1,-0.0686
CCCNC(=S)Nc1ccc(Nc2ccccc2)cc1,-1.16,-0.9,19.4,0.7,0.182
CCC(c1nnnn1C1CCCC1)N1CCN(c2ccccc2F)CC1 (stereo not given),nt,27.3,2.3,1.3,-0.55
CCOc1ccc(Br)cc1S(=O)(=O)Nc1ccccc1N1CCOCC1,-3.71,28.9,-6.9,1.6,1.24
CCN(CC)S(=O)(=O)c1cccc(-c2nnc(SC(C)C#N)n2Cc2ccccc2)c1 (stereo not given),-0.105,20.8,10.6,1.7,0.404
O=C(c1cc(NC(=O)C23CC4CC(CC(C4)C2)C3)cc(NC(=O)C23CC4CC(CC(C4)C2)C3)c1)N1CCCCC1,-8*,nt,nt,nt,0.471
COCC(C)n1c(SCC(=O)NC(=O)Nc2ccc3c(c2)OCCO3)nc2ccccc2c1=O (stereo not given),-2.24,16.5,-3.0,1.1,1.1
N#Cc1nc(COc2ccccc2)oc1N1CCN(c2cccc(Cl)c2)CC1,-2.41,2.0,-0.3,0.9,0.808
Cc1ccc(C)c2c1cc(C)c1nnc(SCc3ccccn3)n12,1.13,89.5*,36.5*,1.1,-0.456
COc1ccccc1N1CCN(C(=O)c2oc3cc(C)c(C)cc3c2C)CC1,-1.3,42.3*,-4.4,0.8,-0.519
CCOc1ccccc1CNC(=O)CCN1C(=O)COc2ccccc21,-0.0294,44.3*,2.7,1.2,0.945
CN1CCOCCOCCN(C)C1=O,0.607,0.3,2.7,0.8,-2.08
CCOC(=O)c1c(C)[nH]c(C(=O)COC(=O)C2(C)CC2(Cl)Cl)c1C (stereo not given),-1.83,17.1,-8.8,1,-0.391
O=C(Nc1ccc2c(c1)C(=O)N(CC1CCCO1)C2=O)c1cccc(Br)c1 (stereo not given),-2.66*,14.8,-0.5,0.9,-1.23
